PubChem BioAssay AID1159580 (chemical genetic matrix, 2015)
Where “and” joins values, the source holds several entries; their conditions need not be identical. Identical values can stand only once. The campaign covered roughly 5,500 compounds. About 2,000 (36%) were called active. Another 18% or so got no clear call; they are omitted. No stated cut-off is given here; in the data, active means normalized growth mostly below about 0.91 (no sharp cut-off); inconclusive means no clear call, values can overlap the other calls; inactive means mostly above about 0.92. Some of the results follow.

Assay: chemical genetic growth profiling, strain panel (AID 1159580);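 further: tested at 20 µM; growth read once vehicle control cultures reached saturation at 30 °C; 1 = growth at the plate median or of vehicle wells; lower values mean less growth of the strain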
Details: S. cerevisiae deletion strains, growth OD

Measured: normalized growth

CC(=O)OCC(=O)[C@@]1(O)CCC2C3C[C@H](C)C4=CC(=O)C=CC4(C)C3[C@@H](O)CC21C (stereo partly specified)
inactive: locus YAL013W, strain DEP1, hits give low values 1.01 | locus YAL021C, strain ccr4, hits give low values 1.03 | locus YAL026C, strain drs2, hits give low values 1.03 | locus YAL030W, strain snc1, hits give low values 1.01 | locus YBL061C, strain skt5, hits give low values 1.01 | locus YBR009C, strain hhf1, hits give low values 0.985 | locus YBR021W, strain FUR4, hits give low values 0.968 | locus YBR023C, strain chs3, hits give low values 1.02 | locus YBR171W, strain sec66, hits give low values 1.03 | locus YBR229C, strain ROT2, hits give low values 1.01 | locus YBR231C, strain swc5, hits give low values 1.01 | locus YBR279W, strain paf1, hits give low values 1.01 | locus YCL011C, strain gbp2, hits give low values 1.02 | locus YCL016C, strain dcc1, hits give low values 1.01 | locus YCL029C, strain bik1, hits give low values 1.01 | locus YCL061C, strain MRC1, hits give low values 1.03 | locus YCL069W, strain vba3, hits give low values 1.03 | locus YCR088W, strain abp1, hits give low values 1.02 | locus YDL005C, strain med2, hits give low values 1.01 | locus YDL035C, strain GPR1, hits give low values 1.01 | locus YDL040C, strain nat1, hits give low values 1.01 | locus YDL074C, strain BRE1, hits give low values 0.994 | locus YDL101C, strain DUN1, hits give low values 1.01 | locus YDL134C, strain PPH21, hits give low values 1.01 | locus YDL185W, strain tfp1, hits give low values 1.01 | locus YDL192W, strain arf1, hits give low values 1 | locus YDR001C, strain nth1, hits give low values 1.01 | locus YDR069C, strain doa4, hits give low values 1.02 | locus YDR101C, strain arx1, hits give low values 1 | locus YDR137W, strain rgp1, hits give low values 1.03 | locus YDR150W, strain NUM1, hits give low values 1.01 | locus YDR159W, strain sac3, hits give low values 0.995 | locus YDR162C, strain NBP2, hits give low values 0.992 | locus YDR195W, strain ref2 1.01 | locus YDR297W, strain sur2, hits give low values 0.994 | locus YDR318W, strain mcm21, hits give low values 1.01 | locus YDR334W, strain swr1, hits give low values 1.02 | locus YDR335W, strain msn5, hits give low values 1.02 | locus YDR388W, hits give low values 1.01 | locus YDR392W, strain spt3, hits give low values 1.03 | locus YDR502C, strain sam2, hits give low values 0.989 | locus YEL003W, strain gim4, hits give low values 1.02 | locus YEL037C, strain rad23, hits give low values 1.02 | locus YEL061C, strain CIN8 (second series), hits give low values 1.02 | locus YEL061C, strain CIN8, hits give low values 1.01 | locus YER015W, strain faa2, hits give low values 1.01 | locus YER016W, strain bim1, hits give low values 1.03 | locus YER110C, hits give low values 1.01 | locus YER111C, strain swi4, hits give low values 1.02 | locus YER155C, strain BEM2 (second series), hits give low values 1.05 | locus YER155C, strain BEM2, hits give low values 1.01 | locus YER167W, strain BCK2, hits give low values 1.01 | locus YFR010W, strain ubp6, hits give low values 0.996 | locus YGL078C, strain dbp3, hits give low values 1 | locus YGL086W, strain mad1, hits give low values 1.02 | locus YGL167C, strain pmr1, hits give low values 1.02 | locus YGL173C, strain kem1, hits give low values 1.03 | locus YGL227W, strain vid30, hits give low values 1.02 | locus YGL240W, strain doc1, hits give low values 1 | locus YGL248W, strain PDE1, hits give low values 1 | locus YGL253W, strain hxk2, hits give low values 1.01 | locus YGR078C, strain PAC10, hits give low values 0.996 | locus YGR135W, strain pre9, hits give low values 0.982 | locus YGR229C, strain SMI1, hits give low values 1 | locus YGR252W, strain gcn5, hits give low values 1.03 | locus YHR013C, strain ard1, hits give low values 1.03 | locus YHR027C, strain rpn1, hits give low values 1.01 | locus YHR030C, strain SLT2, hits give low values 1.01 | locus YHR079C, strain IRE1 (second series), hits give low values 1.01 | locus YHR079C, strain IRE1, hits give low values 1.02 | locus YHR094C, strain hxt1, hits give low values 1.01 | locus YHR129C, strain ARP1, hits give low values 1.02 | locus YHR142W, strain chs7, hits give low values 1.01 | locus YHR200W, strain rpn10, hits give low values 1 | locus YIL066C, strain RNR3, hits give low values 1.02 | locus YIL073C, strain SPO22, hits give low values 1.03 | locus YIL125W, strain kgd1, hits give low values 1.01 | locus YIR030C, strain dcg1, hits give low values 0.997 | locus YJL092W, strain hpr5, hits give low values 1.02 | locus YJL095W, strain BCK1 (second series), hits give low values 1.01 | locus YJL095W, strain BCK1, hits give low values 1.01 and 1.02 | locus YJL115W, strain asf1, hits give low values 1.02 | locus YJL129C, strain trk1, hits give low values 1.02 | locus YJL134W, strain LCB3, hits give low values 1 | locus YJL154C, strain vps35, hits give low values 1.02 | locus YJL164C, strain tpk1, hits give low values 1.01 | locus YJL166W, strain qcr8, hits give low values 1.01 | locus YJL168C, strain set2, hits give low values 1.01 | locus YJL187C, strain SWE1 (second series), hits give low values 1.02 | locus YJR043C, strain POL32, hits give low values 0.999 | locus YJR066W, strain TOR1, hits give low values 0.99
